Bioassay records from PubChem BioAssay.
Shown are actives, neighbours in structure and some others; about 3.1% of the full set was active somewhere.
TWEAK-Fn14 inh: inhibitors of TWEAK-Fn14 signaling, primary screen, luciferase reporter cells, uHTS; 360,000 tested, 2% active; inhibition, % at 10 µM; AID 1159606, 2016; TWEAK-stimulated Fn14 reporter cells, luciferase luminescence, 8 h; in the data active = inhibition above about 50%
PAX8 reporter: inhibitors of PAX8-driven TPO luciferase reporter, primary screen, RMG-I cells, single concentration. SteadyGlo, 24 h. inhibition, % at 12.6 µM. 360,000 tested, 1.2% active;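 active = mean replicate inhibition at least 60% with every replicate also reaching 60%; inconclusive = only one of the two criteria is met; inactive = mean below 60% and not all replicates reaching 60%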;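 also: luciferase light reporting Pax8 driven TPO promoter activity; plate controls were median of neutral control wells for no effect and mitoxantrone controls for full effect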
LGR2 antag: inhibitors of bursicon-induced LGR2 CRE-luciferase signal, primary screen, cell-based, HEK293, CRE-luciferase reporter, bursicon stimulation. 380,000 tested, 0.35% active. Drosophila bursicon receptor LGR2 (rickets). AID 720647, 2013. inhibition, % at 9.99 µM. bursicon-stimulated, 4 h;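 active = drop in luminescence signal, shown as inhibition above about 50% in the replicate tests, limit read from the data, passing the limit was not always enough; inconclusive = probably only some replicates passing the limit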;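 also: agonist challenge used bursicon conditioned medium at about half maximal strength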
LMP1 NFkB inh: EBV LMP1-driven NF-kappaB luciferase reporter inhibitors, primary screen, cell-based, luminescence, single point; 350,000 tested, 0.69% active; inhibition, % at 12.5 µM; AID 504558, 2011; LMP1-induced NF-kappaB luciferase reporter cells; in the data active = inhibition above about 41%; inconclusive = no clear call, values can overlap the other calls;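 also: 0% = neutral control wells and 100% = reference inhibitor control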
EWS-Fli inh: EWS/Fli-driven NR0B1 reporter inhibitors, primary screen, A673 cells, NR0B1 luciferase, luminescence, MLPCN library; viability-normalised; inhibition, % at 12.6 µM; 350,000 tested, 0.67% active; AID 651661, 2012;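 active = mean inhibition of at least 50% after viability correction, with every replicate also passing that limit; inconclusive = mean reaches 50% but only one of two replicates passes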;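 also: firefly luciferase signal divided by Alamar Blue viability fluorescence both relative to DMSO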
TROY signal inh: inhibitors of TROY-driven NF-kB signaling, primary screen, Q293 LMP1-TROYcd cells, NF-kB luciferase, uHTS. Q293 LMP1-TROYcd NF-kB luciferase reporter, 4 h. inhibition, % at 10 µM. 360,000 tested, 0.98% active. AID 1347056, 2019;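 active = compounds whose plate-normalised and pattern-corrected inhibition of the luciferase reporter signal at the single screening dose is 50% or more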
An asterisk follows results filed as active; ? = inconclusive; . = not tested or not shown.

SMILES | TWEAK-Fn14 inh | PAX8 reporter | LGR2 antag | LMP1 NFkB inh | EWS-Fli inh | TROY signal inh
COc1ccc(-c2cn[nH]c2-c2ccc(OCc3ccccc3)cc2O)cc1 | 63* | -8 | 9 | 20 | 2 | 31
CCN(CCO)c1ccc(N=Nc2cc(C)[nH]n2)cc1 | 91* | 87* | 92* | 63* | 64* | 69*
Cn1cc(/C=N/n2cnc3sc4c(c3c2=O)CCCC4)c2ccccc21 | 2 | 3 | . | 7 | . | 0
CC[C@H](CO)Nc1nc(Nc2cccc(Cl)c2)c2ncn(C(C)C)c2n1 | 71* | 78* | 58* | -14 | 4 | 61*
O=C(NCc1ccco1)/C(=C/C=C/c1ccccc1)NC(=O)c1ccco1 | 0 | 9 | 4 | -4 | 9 | -30
C[C@@H]1CCCCO[C@@H](CN(C)S(=O)(=O)c2cccs2)[C@H](C)CN([C@H](C)CO)C(=O)c2cc(NC(=O)NC3CCCCC3)ccc2O1 | . | 27 | -2 | . | 14 | .
CCOc1cccc2cc(C(=O)N3CCc4ccccc43)c(=O)oc12 | 7 | . | . | 0 | . | 3
O=C1c2cccc3c([N+](=O)[O-])ccc(c23)C(=O)N1c1ccccn1 | -111 | 25 | . | 55* | . | 30
NS(=O)(=O)c1ccc(CCNC(=O)CSc2ccc(Cl)cc2Cl)cc1 | 6 | -8 | -2 | 0 | 2 | 22
CC(=O)N(C)C[C@H]1Oc2ncc(-c3ccc(C)cc3)cc2C(=O)N([C@@H](C)CO)C[C@@H]1C | . | . | -11 | . | 0 | .
Cc1nnc(NC(=O)CCS(=O)(=O)c2ccccc2)s1 | 14 | 22 | 8 | 18 | -26 | -14
OC[C@@H]1CC[C@@H]2O[C@H](CCc3ccc(C#Cc4ccccc4)cc3)[C@H](n3cc(-c4ccccc4)nn3)C[C@@H]2O1 | . | 22 | . | . | 3 | .
Cc1ccc(N/C(N)=N/c2nc(C)cc(N3CCCCC3)n2)c(C)c1 | 5 | 51 | 67* | 15 | 26 | 61*
COc1ccc(NC(=O)N(C)C[C@@H]2OCCCC[C@H](C)Oc3ccc(NS(=O)(=O)c4ccc(F)cc4)cc3C(=O)N([C@@H](C)CO)C[C@@H]2C)cc1 | . | -15 | 0 | . | -9 | .
O=C(C[C@@H]1CC[C@@H](NS(=O)(=O)c2ccccc2)[C@H](CO)O1)NCc1ccccc1F | . | -1 | 11 | . | -4 | .
COc1ccc(-c2cn(-c3ccc(Cl)cc3)c3[n+]2CCCCC3)cc1 | 18 | 40 | -1 | 6 | 9 | 12
Cc1ccc(S(=O)(=O)/N=C2\C=C(Nc3cccc(C(=O)O)c3)C(=O)c3ccccc32)c(C)c1 | 93* | 10 | 16 | -13 | -67 | 16
Cc1ccc2[nH]c3c(c2c1)CCCC3NC(=O)CCl (stereo not drawn) | 71* | . | . | 87* | . | 7
C[C@@H]1CN([C@@H](C)CO)C(=O)c2cc(NC(=O)Nc3ccc(F)cc3)ccc2O[C@@H](C)CCCCO[C@@H]1CN(C)C | . | -7 | -12 | . | 0 | .
CCn1cnc2cc(NCc3nc4ccccc4n3C)ccc21 | 86* | . | 2 | -4 | -33 | 69*
N#CCSc1nnc(-c2sc3ccccc3c2Cl)o1 | 34 | -14 | -29 | 16 | . | 7
C[C@@H]1CN([C@H](C)CO)C(=O)Cc2cc(NC(=O)C3CC3)ccc2O[C@@H]1CN(C)CC1CCCCC1 | . | . | 13 | . | -2 | .
COc1ccc(-c2cc(=O)oc3cc(OC(=O)C4CCCCC4)c(Cl)cc23)cc1 | 84* | -27 | 33 | 34 | 10 | 58*
COc1ccc(N(C(=O)c2cnccn2)C(C(=O)NC2CCCCC2)c2ccc(Cl)cc2)cc1 (stereo not drawn) | 8 | . | -7 | 4 | . | -14
COc1ccc(C(=O)CSc2nnc(CNc3ccc(C)cc3C)o2)cc1 | 2 | 27 | . | -6 | . | -16
SMILES | TWEAK-Fn14 inh | PAX8 reporter | LGR2 antag | LMP1 NFkB inh | EWS-Fli inh | TROY signal inh
Cc1ccc(S(=O)(=O)Nc2cccc3c2O[C@@H](CN(C)Cc2ccc(Cl)c(Cl)c2)[C@@H](C)CN([C@H](C)CO)C3=O)cc1 | . | 32 | . | . | 13 | .
C[C@@H]1CN([C@H](C)CO)C(=O)c2cc(-c3ccc(C#N)cc3)cnc2O[C@@H]1CN(C)CC1CCCC1 | . | 13 | -13 | . | 1 | .
[N-]=[N+]=Nc1ccccc1C[C@]1(C(=O)N2CCCCC2)N=C(c2ccc(OCCCO)cc2)O[C@H]1c1ccccc1 | . | 10 | . | . | 7 | .
COc1cc(/C=N/NC(=O)COc2cc(C)cc(C)c2)ccc1OS(=O)(=O)c1ccc(C)cc1 | 62* | -3 | 18 | 1 | 24 | 42
O=Cc1ccc(O)c2ncccc12 | 17 | . | . | 59* | . | -12
Cc1nn(Cc2cccc(F)c2)c(C)c1NC(=O)c1ccc(COc2ccccc2Cl)cc1 | 70* | . | 19 | 15 | . | 44
COc1ccc(/C=N/NC(=O)c2ccc(N(C)S(=O)(=O)c3ccccc3)cc2)cc1 | 51* | 3 | 17 | -15 | . | -4
CN(CCO)c1cc(Sc2nc3ccccc3s2)c2nonc2c1[N+](=O)[O-] | -12 | . | -24 | 2 | 53* | 0
Cc1nnnn1/C(=C\c1ccccc1)C(=O)OCC(=O)NC1CCCCC1 | 57* | 11 | 34 | -4 | 9 | 24
O=C(OCC(=O)N1CCN(C(=O)c2ccco2)CC1)c1ccccc1C(=O)c1ccccc1 | 79* | . | . | -10 | . | .
CO[C@@H]1CN(C)C(=O)c2cc(NC(=O)Nc3ccc(Cl)cc3)ccc2OC[C@H](C)N(C(=O)Nc2c(C)noc2C)C[C@@H]1C | . | 2 | -2 | . | -13 | .
COc1ccc(NC(=O)CN(C)C(=O)c2cccc(S(=O)(=O)N3CCN(Cc4ccccc4)CC3)c2)cc1 | 31 | . | . | 17 | . | 7
C[C@@H]1CCCCO[C@H](CN(C)Cc2ccc(C(F)(F)F)cc2)[C@H](C)CN([C@@H](C)CO)C(=O)c2cc(NS(=O)(=O)c3ccccc3)ccc2O1 | . | 39 | 27 | . | 6 | .
C[C@H]1CN([C@@H](C)CO)C(=O)c2cc(NC(=O)Nc3cccc4ccccc34)ccc2O[C@@H]1CN(C)C(=O)Nc1ccc(C(F)(F)F)cc1 | . | . | 11 | . | -9 | .
Cc1ccc(CN(C)C[C@@H]2OCc3cn(nn3)CCCC(=O)N([C@H](C)CO)C[C@H]2C)cc1 | . | . | -12 | . | 3 | .
Cc1ccc(C(C)C)c(OCc2ccc(C(=O)N/N=C/c3ccc(C(=O)O)cc3)cc2)c1 | 11 | -50 | -59 | -3 | 32 | -24
